Source: PubChem (National Center for Advancing Translational Sciences (NCATS))
Shown are actives, neighbours in structure and some others; about 6.6% of the full set was active somewhere.
RGS4 inhibitor = inhibitors of human regulator of G protein signaling 4. P49798. Transcreener GDP fluorescence polarization, RGS4-accelerated GTP hydrolysis. Potency, µM (doses to about 114 µM), for the others: at the top dose activity change, negative = inhibition, actives largely listed as inhibitors. actives 0.039% (n = 390,000). AID 504845; further: on the % scale 0 is the no-effect control and ±100 the full control effect; nearly all actives have a fitted effect of over 75% in size
Target sequence (P49798 whole entry, looked up): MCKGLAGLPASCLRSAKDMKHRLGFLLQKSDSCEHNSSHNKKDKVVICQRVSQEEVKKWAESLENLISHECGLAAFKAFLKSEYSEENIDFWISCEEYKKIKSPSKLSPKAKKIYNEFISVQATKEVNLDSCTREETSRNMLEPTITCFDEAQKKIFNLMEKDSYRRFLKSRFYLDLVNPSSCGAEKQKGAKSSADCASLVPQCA
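MLSMR compounds (23 nl, pin-transferred) preincubated 10 min at room temperature with a 500nM (2x) first reagent, then RGS4 at 900nM (2x) plus Transcreener GDP mix added; fluorescence polarization (620/688 nm) read before and after 90 min at 30 °C.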
MCF10A rerep = DNA re-replication induction in MCF 10a cells. actives 2.9% (n = 350,000). Potency, µM (highest dose often 46.1 µM), for inactives: top-dose activity, positive = re-replication, hits mostly activators. AID 624296. MCF 10A DNA re-replication, Hoechst nuclear intensity, 48 h; further: % of control where 0% means no effect; nearly all actives have a fitted effect of over 50% in size
PTAP TSG101 blk = blocks PTAP/TSG101 interaction to inhibit HIV-1 budding; Q99816; Fluorescence polarization, FITC-PTAP peptide / Tsg101 binding; Potency, µM (top dose mostly 115 µM), for the others: at the top dose activity change, negative = inhibition, most hits filed as inhibitors; 340,000 tested, under 10 active; AID 493005; active means well fitted inhibition curve with a large enough effect in the main read-out, with a control signal flat, not every such curve was filed as active; inconclusive means small, poorly fitted or top-dose-only effect, or effect the other way, or a change in a side signal; inactive means no such curve, though single readings can be large or run the other way; further: % of control where 0% means no effect
Target sequence (Q99816 whole entry, looked up): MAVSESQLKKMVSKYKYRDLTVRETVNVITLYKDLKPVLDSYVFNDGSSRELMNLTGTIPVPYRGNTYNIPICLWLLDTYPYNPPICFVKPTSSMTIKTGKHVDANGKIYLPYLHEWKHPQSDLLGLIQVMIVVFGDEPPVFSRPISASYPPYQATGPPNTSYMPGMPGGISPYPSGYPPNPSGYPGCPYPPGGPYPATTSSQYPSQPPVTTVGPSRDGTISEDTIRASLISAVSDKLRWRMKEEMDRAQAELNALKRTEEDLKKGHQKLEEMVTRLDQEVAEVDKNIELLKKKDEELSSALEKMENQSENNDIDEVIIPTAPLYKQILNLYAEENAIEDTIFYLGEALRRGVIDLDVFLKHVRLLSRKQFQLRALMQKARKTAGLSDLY
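FP read-out: FITC-PTAP peptide, 50 nM final, binding Tsg101 binding domain, 10 uM final; 20 min, r.t.; 10 mM HEPES pH 7.5, 0.15 M NaCl, 0.01% Tween 20, 3 mM EDTA, 0.1 mM TCEP.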
KB-V1 MDR tox = KB-V1 MDR subline cytotoxicity; Potency, µM (doses to about 46.1 µM), usual class: cytotoxic; AID 1347076; KB-V1 MDR cells viability, CellTiter-Glo, 72 h; actives 3.4% (n = 400,000); further: on the % scale 0 is the no-effect control and ±100 the full control effect; nearly all actives have a fitted effect of over 60% in size
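Cells of the MDR subline KB-V1 are plated, dosed with compound at multiple concentrations, and incubated 72 h at 37 degrees C; CellTiter-Glo is then added and luminescence read after 10 min.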
KB-3-1 cytotox = KB-3-1 parental cell cytotoxicity. KB-3-1 viability, CellTiter-Glo ATP luminescence, 72 h. Potency, µM (doses to about 46.1 µM), hits mostly cytotoxic. actives 1.4% (n = 400,000). AID 1347075; further: on the % scale 0 is the no-effect control and ±100 the full control effect; nearly all actives have a fitted effect of over 60% in size
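Cytotoxicity measured as CellTiter-Glo luminescence after 72 h at 37 C. Compound titrations were pinned onto drug-naive KB-3-1 parental adenocarcinoma cells grown in DMEM with 10% FBS, and normalized data fitted to concentration-response curves.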
SW480 rereplic = inducers of DNA re-replication in SW480 colon cancer cells | SW480 DNA re-replication, Hoechst DNA content imaging, 48 h | Potency, µM (series often up to 46.1 µM), for inactives: at the top dose re-replication activation, hits mostly activators | actives 1.8% (n = 340,000) | AID 624297; further: % of control where 0% means no effect; nearly all actives have a fitted effect of over 55% in size
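Per well, 250 cells were exposed to pinned compound for 48 hr. Nuclear DNA was visualised with Hoechst (40 min, 37 C) and total object intensity recorded by fluorescence scanning.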
* hit, by the source's call; ! = a repeat was not active; [ ] = remark or other dose. Unless noted, the call rests on the fitted dose curve; in most records, active means well fitted curve in the direction sought with a large enough effect; inconclusive means small, poorly fitted or top-dose-only effect, or another doubt; inactive means no such curve, though single readings can be large; an effect the other way counts as inactive or inconclusive. Potency means the concentration at half of the fitted maximal effect.

`NC(=O)c1ccccc1NC(=O)Cc1cccs1` gave RGS4 inhibitor -0.8%, MCF10A rerep 2.1%, PTAP TSG101 blk 0.2%, KB-V1 MDR tox inactive, KB-3-1 cytotox inactive and SW480 rereplic -3.2%.
COc1cc(C2c3cc4c(cc3OC(Nc3ccc(C(=O)O)cc3)C2C)OCO4)cc(OC)c1OC (stereo unspecified) was read as RGS4 inhibitor -19.6%, MCF10A rerep 1.3µM*, PTAP TSG101 blk -2.9%, KB-V1 MDR tox inactive, KB-3-1 cytotox 0.184µM* and SW480 rereplic 0.651µM*.
`CCOC(=O)c1cc2c(=O)n3ccccc3nc2n(Cc2ccco2)c1=NC(=O)c1c(F)cccc1Cl` gave RGS4 inhibitor inconclusive, KB-V1 MDR tox inactive and KB-3-1 cytotox inactive.
For CC(C)C(=O)N1CCN(S(=O)(=O)c2ccc3ccccc3c2)CC1 the results were RGS4 inhibitor -32.1%, MCF10A rerep 0.9%, PTAP TSG101 blk 1.5%, KB-V1 MDR tox inactive, KB-3-1 cytotox inactive and SW480 rereplic 2.91µM*.
Screening CC1CCN(c2ccc(NC(=O)c3ccc([N+](=O)[O-])o3)cc2)CC1 returned RGS4 inhibitor -32.4%, MCF10A rerep 3.26µM*, PTAP TSG101 blk -0.2%, KB-V1 MDR tox 10.3µM*, KB-3-1 cytotox 5.17µM* and SW480 rereplic 9.2µM*.
Screening Cc1ccc(N2CCN(C(=O)C3CCCN(c4ncnc5c4nc4n5CCCCC4)C3)CC2)c(C)c1 (stereo unspecified) returned RGS4 inhibitor 17.8%, MCF10A rerep 18.3%, PTAP TSG101 blk -6.9%, KB-V1 MDR tox inactive, KB-3-1 cytotox inconclusive and SW480 rereplic -20.9%.
COc1ccc(N(Cc2cccs2)C(=O)c2ccc(Br)o2)cc1 was read as RGS4 inhibitor -5.4%, KB-V1 MDR tox inactive and KB-3-1 cytotox inactive.
O=C(CSc1ccc(Cl)cc1)N1CCN(c2ncc(C(F)(F)F)cc2Cl)CC1 was read as RGS4 inhibitor 25.3%, MCF10A rerep inconclusive, PTAP TSG101 blk -3.9%, KB-V1 MDR tox 14.6µM*, KB-3-1 cytotox inactive and SW480 rereplic 20.1%.
Screening CCOC(=O)c1ccccc1NC(=O)c1c(F)c(F)c(F)c(F)c1F returned RGS4 inhibitor -4.8%, MCF10A rerep 20.6µM*, PTAP TSG101 blk -4.7%, KB-V1 MDR tox inactive, KB-3-1 cytotox inactive and SW480 rereplic inconclusive.
O=C1/C(=C/c2ccccc2)CCc2ccc(Cl)nc21 was read as RGS4 inhibitor inconclusive, MCF10A rerep inconclusive, PTAP TSG101 blk -2.6%, KB-V1 MDR tox 20.6µM*, KB-3-1 cytotox inactive and SW480 rereplic inconclusive.
Cc1cc(C)cc(SCc2noc(C(=O)NCc3ccccc3)c2C(=O)NCc2ccccc2)c1 was read as RGS4 inhibitor 24.9%, MCF10A rerep 4.61µM*, PTAP TSG101 blk 0.8%, KB-V1 MDR tox inactive, KB-3-1 cytotox inactive and SW480 rereplic -30.2%.
For C=C1CCN(C(Cc2ccccc2)C(=O)NCc2ccc(Cl)c(Cl)c2)S(=O)(=O)c2ccccc21 (stereo unspecified) the results were RGS4 inhibitor 20.5%.
Screening O=C(/C=C/c1ccc([N+](=O)[O-])s1)N1CCCC1 returned RGS4 inhibitor -13.3%, MCF10A rerep -0.8%, PTAP TSG101 blk -2.0%, KB-V1 MDR tox inconclusive, KB-3-1 cytotox inconclusive and SW480 rereplic 11.6µM*.
For N#Cc1nc(-c2ccc(OCc3ccc(Cl)cc3)cc2)oc1NCc1cccnc1 the results were RGS4 inhibitor 9.5%, MCF10A rerep 11.2µM*, PTAP TSG101 blk -5.0%, KB-V1 MDR tox inactive, KB-3-1 cytotox inactive and SW480 rereplic -3.0%.
CCc1ccc(NCc2cc3cc4c(cc3n(CC(=O)Nc3ccccc3Cl)c2=O)OCO4)cc1 was read as RGS4 inhibitor -9.9%, KB-V1 MDR tox inconclusive and KB-3-1 cytotox inactive.
O=S(=O)(c1ccccc1)c1nc(Nc2cccc(O)c2)sc1Cl was read as RGS4 inhibitor -14.1%, MCF10A rerep 28.5%, PTAP TSG101 blk -1.0%, KB-V1 MDR tox inconclusive, KB-3-1 cytotox 16.4µM* and SW480 rereplic inconclusive.
`CC1CCN(C(=O)CSc2nc3ccccc3nc2Cc2ccccc2)CC1` gave RGS4 inhibitor 5.0%, KB-V1 MDR tox inactive and KB-3-1 cytotox inactive.
Cc1ccc(NC(=O)N2CCC(C(=O)c3ccc(F)cc3)CC2)cc1 was read as RGS4 inhibitor -11.4%, MCF10A rerep 10.7%, PTAP TSG101 blk 0.7%, KB-V1 MDR tox 23.1µM*, KB-3-1 cytotox inactive and SW480 rereplic -1.8%.
Screening O=C(Nc1cccc(C(F)(F)F)c1)N1CCC(CN2CCCCCC2)CC1 returned RGS4 inhibitor -11.5%.
Screening COc1ccc(CNCCC(c2ccc3c(c2)OCO3)c2ccccc2OC)cc1 (stereo unspecified) returned RGS4 inhibitor 7.4%, KB-V1 MDR tox inconclusive and KB-3-1 cytotox inactive.
Screening N#CCSc1nc2ccccc2c(=O)n1CC1CCCC1 returned RGS4 inhibitor -10.5%, MCF10A rerep 25.5%, PTAP TSG101 blk -2.6%, KB-V1 MDR tox inactive, KB-3-1 cytotox inactive and SW480 rereplic -2.1%.
COc1ccc(NC(=O)c2sc3nc(C)c(C(=O)Nc4ccc(C)cc4C)c(-c4ccc(Cl)cc4)c3c2N)cc1 was read as RGS4 inhibitor -9.3%, KB-V1 MDR tox inactive and KB-3-1 cytotox inactive.
Screening CCC(=O)Nc1cccc(-c2nnc(-c3ccccc3)o2)c1 returned RGS4 inhibitor -21.0%, MCF10A rerep -3.5%, PTAP TSG101 blk -0.5%, KB-V1 MDR tox inactive, KB-3-1 cytotox inactive and SW480 rereplic -4.2%.
Screening CCN1/C(=C/C=C/C=C/C=C/c2sc3ccccc3[n+]2CC)Sc2ccccc21 returned RGS4 inhibitor inconclusive, MCF10A rerep inconclusive, PTAP TSG101 blk 1.7%, KB-V1 MDR tox inactive, KB-3-1 cytotox 16.4µM* and SW480 rereplic 7.9%.
Screening O=C(CCCCn1c(=O)c2ccccc2n(CC(=O)Nc2cccc(F)c2)c1=O)NCCc1ccccc1 returned RGS4 inhibitor -14.1%, KB-V1 MDR tox inactive and KB-3-1 cytotox inactive.
For CN(CC(=O)Nc1ccc(F)cc1)C(=O)c1ccc2ccccc2n1 the results were RGS4 inhibitor -1.0%, MCF10A rerep -0.4%, PTAP TSG101 blk -4.4%, KB-V1 MDR tox inactive, KB-3-1 cytotox inactive and SW480 rereplic 5.17µM*.
`O=C(COc1ccc2ccccc2c1)Nc1ccc(Br)cc1C(=O)O` gave RGS4 inhibitor 11.6%, MCF10A rerep 9.2µM*, PTAP TSG101 blk -6.7%, KB-V1 MDR tox inactive, KB-3-1 cytotox inconclusive and SW480 rereplic -3.1%.
